Data reported in PubChem BioAssay (EPA / NIEHS).
Several values for one entry are separate records, joined by “and”; a condition that tells them apart may be missing. Identical values can stand only once. Results filed as inconclusive are left out. Activity calls are given as the source filed them. Rule for the calls: active = hit-call score of the fitted dose curve at least 0.9, where 1 is the maximum; inconclusive = response in the unintended direction; inactive = score below 0.9.

How the values were obtained:
[1] = target: rat CYP2C12, Cyp2c12 (gene 25011) (UniProt P11510); test: NVS_ADME_rCYP2C12: NovaScreen (NVS) CYP450-related Enzyme Activity (ADME) Assay for rat CYP2C12 (AID 2283119)
rat CYP2C12, Cyp2c12 (gene 25011), sequence (P11510 whole entry, looked up): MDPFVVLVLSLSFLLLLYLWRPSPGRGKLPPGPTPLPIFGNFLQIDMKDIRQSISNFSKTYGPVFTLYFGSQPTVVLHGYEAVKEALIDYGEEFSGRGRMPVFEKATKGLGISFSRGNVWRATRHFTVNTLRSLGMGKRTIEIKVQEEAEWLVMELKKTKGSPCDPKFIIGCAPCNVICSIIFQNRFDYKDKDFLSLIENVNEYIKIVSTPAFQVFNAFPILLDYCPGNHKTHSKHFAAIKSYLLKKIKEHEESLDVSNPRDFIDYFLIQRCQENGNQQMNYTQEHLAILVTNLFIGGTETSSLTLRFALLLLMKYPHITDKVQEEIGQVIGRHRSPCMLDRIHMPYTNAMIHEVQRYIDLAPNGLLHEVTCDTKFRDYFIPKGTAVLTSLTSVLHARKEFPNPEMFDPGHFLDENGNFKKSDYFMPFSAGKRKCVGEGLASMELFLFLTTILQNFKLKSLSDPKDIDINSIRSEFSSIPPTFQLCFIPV
How it was run: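 Fluorescent-substrate turnover by recombinant rat CYP2C12, measured at 0.5 h, normalized to acetonitrile vehicle. Chemicals screened first at a single 10 uM concentration in duplicate, with concentration series for actives.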

[2] = target: Caspase-3 (Homo sapiens) (UniProt P42574); test: NVS_ENZ_hCASP3: NovaScreen (NVS) Enzymatic Assay for human Caspase 3 (CASP3) (AID 2283139)
Caspase-3 (Homo sapiens), sequence (P42574 whole entry, looked up): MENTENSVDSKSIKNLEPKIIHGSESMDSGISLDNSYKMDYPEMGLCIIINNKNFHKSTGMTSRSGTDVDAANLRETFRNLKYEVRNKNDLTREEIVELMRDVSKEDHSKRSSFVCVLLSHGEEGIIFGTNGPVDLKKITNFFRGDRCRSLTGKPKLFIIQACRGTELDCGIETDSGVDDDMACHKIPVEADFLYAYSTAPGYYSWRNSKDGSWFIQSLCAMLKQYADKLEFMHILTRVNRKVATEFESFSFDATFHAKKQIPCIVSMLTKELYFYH
How it was run: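 Single-concentration screening at 25 uM in duplicate, with concentration-response follow-up to a 50 uM maximum for chemicals passing the threshold. Caspase-3 (human, E. coli-expressed) activity was read as substrate fluorescence after 1 h, with loss of signal relative to DMSO.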

[3] = target: rat CYP2A2, Cyp2a2 (gene 24895) (UniProt P15149); test: NVS_ADME_rCYP2A2: NovaScreen (NVS) CYP450-related Enzyme Activity (ADME) Assay for rat CYP2A2 (AID 2283116)
rat CYP2A2, Cyp2a2 (gene 24895), sequence (P15149 whole entry, looked up): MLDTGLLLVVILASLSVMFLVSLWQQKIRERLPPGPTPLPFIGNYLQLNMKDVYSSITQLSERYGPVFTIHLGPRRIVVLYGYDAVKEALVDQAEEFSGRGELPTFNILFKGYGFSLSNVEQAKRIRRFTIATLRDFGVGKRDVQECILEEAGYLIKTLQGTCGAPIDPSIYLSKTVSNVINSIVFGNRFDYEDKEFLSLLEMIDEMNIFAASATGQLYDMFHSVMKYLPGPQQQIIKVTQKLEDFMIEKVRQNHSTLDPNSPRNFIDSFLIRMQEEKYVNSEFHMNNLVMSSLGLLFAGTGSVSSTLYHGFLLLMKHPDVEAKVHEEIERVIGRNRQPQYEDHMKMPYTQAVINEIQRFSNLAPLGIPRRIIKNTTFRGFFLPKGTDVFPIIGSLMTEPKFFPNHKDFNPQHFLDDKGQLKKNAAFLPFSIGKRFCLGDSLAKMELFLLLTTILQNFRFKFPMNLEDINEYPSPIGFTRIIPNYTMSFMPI
How it was run: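 Compounds first tested in duplicate at 10 uM, then in singleton concentration series up to 20 uM when over threshold. Activity of the recombinant enzyme read by fluorescence at 0.2 h, normalised to acetonitrile vehicle.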

[4] = target: rat CYP2C11, Cyp2c11 (gene 29277) (UniProt P08683); test: NVS_ADME_rCYP2C11: NovaScreen (NVS) CYP450-related Enzyme Activity (ADME) Assay for rat CYP2C11 (AID 2283118)
rat CYP2C11, Cyp2c11 (gene 29277), sequence (P08683 whole entry, looked up): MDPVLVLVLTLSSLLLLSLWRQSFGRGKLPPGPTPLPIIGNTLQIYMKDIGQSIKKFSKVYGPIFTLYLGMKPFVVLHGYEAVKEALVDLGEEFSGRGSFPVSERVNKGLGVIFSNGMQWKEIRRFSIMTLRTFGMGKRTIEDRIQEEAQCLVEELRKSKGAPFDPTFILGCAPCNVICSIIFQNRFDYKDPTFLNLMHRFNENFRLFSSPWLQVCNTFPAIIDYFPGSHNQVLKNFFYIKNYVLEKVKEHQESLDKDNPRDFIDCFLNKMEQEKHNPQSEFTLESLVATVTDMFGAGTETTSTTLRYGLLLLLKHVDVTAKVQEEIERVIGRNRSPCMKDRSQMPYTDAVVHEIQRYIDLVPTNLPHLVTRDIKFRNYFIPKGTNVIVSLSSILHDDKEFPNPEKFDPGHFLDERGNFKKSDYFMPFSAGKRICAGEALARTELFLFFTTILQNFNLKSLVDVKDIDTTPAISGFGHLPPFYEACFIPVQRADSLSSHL
How it was run: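 Screened first at 10 uM in duplicate, hits followed by concentration-response. Recombinant rat enzyme activity monitored by fluorescence 0.33 h post-dosing, normalised to acetonitrile negative control.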

[5] = tested on: rat CYP3A1, gene 25642; test: NVS_ADME_rCYP3A1: NovaScreen (NVS) CYP450-related Enzyme Activity (ADME) Assay for rat CYP3A1 (AID 2283126)
How it was run: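 Compounds went first at 10 uM duplicate, then to series with 20 uM maximum. Fluorescence from substrate turnover by the recombinant enzyme was measured 0.5 h post-dosing, inhibition scored against acetonitrile vehicle.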

[6] = target: human AMP-activated Protein Kinase, alpha 1 (AMPKa1), PRKAA1 (gene 5562) (UniProt Q13131); test: NVS_ENZ_hAMPKa1: NovaScreen (NVS) Enzymatic Assay for human AMP-activated Protein Kinase, alpha 1 (AMPKa1) (AID 2283130)
human AMP-activated Protein Kinase, alpha 1 (AMPKa1), PRKAA1 (gene 5562), sequence (Q13131 whole entry, looked up): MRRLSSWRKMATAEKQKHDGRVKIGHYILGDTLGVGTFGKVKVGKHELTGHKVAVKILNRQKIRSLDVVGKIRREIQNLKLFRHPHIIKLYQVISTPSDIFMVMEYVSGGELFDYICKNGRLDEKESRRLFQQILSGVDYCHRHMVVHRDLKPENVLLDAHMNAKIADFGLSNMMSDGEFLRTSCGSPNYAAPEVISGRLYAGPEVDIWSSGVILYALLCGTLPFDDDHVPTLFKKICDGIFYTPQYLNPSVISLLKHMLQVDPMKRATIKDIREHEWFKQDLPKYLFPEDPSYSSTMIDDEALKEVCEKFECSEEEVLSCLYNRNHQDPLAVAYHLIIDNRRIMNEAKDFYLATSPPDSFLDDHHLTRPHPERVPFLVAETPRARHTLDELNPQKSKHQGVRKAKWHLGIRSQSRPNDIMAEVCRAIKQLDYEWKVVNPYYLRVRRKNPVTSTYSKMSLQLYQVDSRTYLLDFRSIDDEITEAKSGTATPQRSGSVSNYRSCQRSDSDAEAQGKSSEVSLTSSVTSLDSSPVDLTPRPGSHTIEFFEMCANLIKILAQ
How it was run: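 Compounds were screened in duplicate at 25 uM, and those reaching ~30% inhibition were titrated up to 50 uM. The enzyme was recombinant human AMPKα1, and kinase turnover was read by fluorescence/mobility shift 1 h post-dosing as loss of signal versus DMSO.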

[7] = target: Caspase-1 (Homo sapiens) (UniProt P29466); test: NVS_ENZ_hCASP1: NovaScreen (NVS) Enzymatic Assay for human Caspase 1 (CASP1) (AID 2283132)
Caspase-1 (Homo sapiens), sequence (P29466 whole entry, looked up): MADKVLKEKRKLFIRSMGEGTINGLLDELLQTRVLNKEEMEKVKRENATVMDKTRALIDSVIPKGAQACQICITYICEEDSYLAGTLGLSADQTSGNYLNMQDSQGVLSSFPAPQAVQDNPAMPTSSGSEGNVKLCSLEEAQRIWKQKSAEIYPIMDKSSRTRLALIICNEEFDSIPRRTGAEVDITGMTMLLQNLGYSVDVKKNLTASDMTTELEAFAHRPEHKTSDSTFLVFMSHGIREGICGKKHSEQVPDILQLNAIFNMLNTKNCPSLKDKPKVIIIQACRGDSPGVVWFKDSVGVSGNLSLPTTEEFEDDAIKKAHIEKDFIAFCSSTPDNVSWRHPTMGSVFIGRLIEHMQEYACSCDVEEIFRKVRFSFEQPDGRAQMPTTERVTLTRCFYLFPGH
How it was run: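 Compounds were first tested in duplicate at 25 uM, with follow-up concentration series up to 50 uM. The bacterially expressed enzyme was read by fluorescence at 1 h post-dosing. Signal loss versus DMSO baseline indicates reduced enzyme activity.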

[8] = target: human Caspase 10 (CASP10), CASP10 (gene 843) (UniProt Q92851); test: NVS_ENZ_hCASP10: NovaScreen (NVS) Enzymatic Assay for human Caspase 10 (CASP10) (AID 2283133)
human Caspase 10 (CASP10), CASP10 (gene 843), sequence (Q92851 whole entry, looked up): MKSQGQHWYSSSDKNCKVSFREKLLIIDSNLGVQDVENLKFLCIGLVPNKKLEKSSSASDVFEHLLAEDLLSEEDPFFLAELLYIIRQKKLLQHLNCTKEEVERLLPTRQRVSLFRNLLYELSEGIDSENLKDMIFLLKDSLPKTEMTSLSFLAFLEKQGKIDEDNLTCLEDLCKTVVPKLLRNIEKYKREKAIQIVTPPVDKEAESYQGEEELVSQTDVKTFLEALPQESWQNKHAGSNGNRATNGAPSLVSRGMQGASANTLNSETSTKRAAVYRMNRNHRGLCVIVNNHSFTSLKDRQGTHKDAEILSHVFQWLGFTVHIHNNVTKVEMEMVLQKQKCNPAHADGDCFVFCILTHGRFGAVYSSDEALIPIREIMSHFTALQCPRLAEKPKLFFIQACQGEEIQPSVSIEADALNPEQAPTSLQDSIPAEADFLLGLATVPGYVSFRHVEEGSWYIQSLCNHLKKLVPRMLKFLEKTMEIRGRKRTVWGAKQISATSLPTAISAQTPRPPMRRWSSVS
How it was run: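 Fluorescence-intensity enzyme read-out of E. coli-expressed CASP10 activity, 1 h after compound. Single-point duplicates at 25 uM preceded concentration-response testing (top 50 uM) of hits; inhibition expressed as signal loss versus DMSO.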

[9] = target: human Acid Phosphatase 1 (ACP1), ACP1 (gene 52) (UniProt P24666); test: NVS_ENZ_hACP1: NovaScreen (NVS) Enzymatic Assay for human Acid Phosphatase 1 (ACP1) (AID 2283136)
human Acid Phosphatase 1 (ACP1), ACP1 (gene 52), sequence (P24666 whole entry, looked up): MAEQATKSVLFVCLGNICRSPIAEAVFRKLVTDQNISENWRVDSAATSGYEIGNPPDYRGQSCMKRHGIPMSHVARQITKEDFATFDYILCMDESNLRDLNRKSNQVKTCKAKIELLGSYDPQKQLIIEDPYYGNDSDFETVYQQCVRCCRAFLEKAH
How it was run: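 Cell-free fluorescence read-out of phosphatase activity, substrate and product separated by mobility shift, taken 1.5 h after compound addition; protein produced in Sf9. Single 25 uM duplicate screen, followed by concentration series for actives, scored as signal loss relative to DMSO.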

[10] = target: human Caspase 5 (CASP5), CASP5 (gene 838) (UniProt P51878); test: NVS_ENZ_hCASP5: NovaScreen (NVS) Enzymatic Assay for human Caspase 5 (CASP5) (AID 2283137)
human Caspase 5 (CASP5), CASP5 (gene 838), sequence (P51878 whole entry, looked up): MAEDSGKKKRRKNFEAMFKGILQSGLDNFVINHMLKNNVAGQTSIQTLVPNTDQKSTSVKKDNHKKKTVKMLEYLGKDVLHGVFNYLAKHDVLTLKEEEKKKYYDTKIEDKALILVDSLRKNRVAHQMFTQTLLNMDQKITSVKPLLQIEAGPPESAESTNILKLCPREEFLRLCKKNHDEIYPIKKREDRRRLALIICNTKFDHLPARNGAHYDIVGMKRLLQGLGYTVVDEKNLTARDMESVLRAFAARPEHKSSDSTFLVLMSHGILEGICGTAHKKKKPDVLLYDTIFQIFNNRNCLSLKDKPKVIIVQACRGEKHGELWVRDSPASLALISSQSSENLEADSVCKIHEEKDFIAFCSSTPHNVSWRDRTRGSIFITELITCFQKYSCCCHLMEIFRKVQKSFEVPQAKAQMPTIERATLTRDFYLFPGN
How it was run: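 Fluorescent substrate readout of CASP5 activity (loss-of-signal), measured 2 h post-dose. Protein expressed in E. coli. Primary screen duplicate at 25 uM; actives meeting threshold (e.g., 30% inhibition) rerun singleton, max 50 uM.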

[11] = target: human AKT serine/threonine Kinase 1 (AKT1), AKT1 (gene 207) (UniProt P31749); test: NVS_ENZ_hAKT1: NovaScreen (NVS) Enzymatic Assay for human AKT serine/threonine Kinase 1 (AKT1) (AID 2283138)
How it was run: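 Fluorescence and mobility-shift readout of kinase activity, taken 1 h post-dosing in a cell-free format with recombinant protein. Primary screen at 25 uM in duplicate; hits (e.g. 30% inhibition) retested in concentration series topping at 50 uM.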

[12] = target: human Beta-secretase (BACE), BACE1 (gene 23621) (UniProt P56817); test: NVS_ENZ_hBACE: NovaScreen (NVS) Enzymatic Assay for human Beta-secretase (BACE) (AID 2283140);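 note: hits are inhibitors that reduce fluorescent substrate signal versus DMSO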
human Beta-secretase (BACE), BACE1 (gene 23621), sequence (P56817 whole entry, looked up): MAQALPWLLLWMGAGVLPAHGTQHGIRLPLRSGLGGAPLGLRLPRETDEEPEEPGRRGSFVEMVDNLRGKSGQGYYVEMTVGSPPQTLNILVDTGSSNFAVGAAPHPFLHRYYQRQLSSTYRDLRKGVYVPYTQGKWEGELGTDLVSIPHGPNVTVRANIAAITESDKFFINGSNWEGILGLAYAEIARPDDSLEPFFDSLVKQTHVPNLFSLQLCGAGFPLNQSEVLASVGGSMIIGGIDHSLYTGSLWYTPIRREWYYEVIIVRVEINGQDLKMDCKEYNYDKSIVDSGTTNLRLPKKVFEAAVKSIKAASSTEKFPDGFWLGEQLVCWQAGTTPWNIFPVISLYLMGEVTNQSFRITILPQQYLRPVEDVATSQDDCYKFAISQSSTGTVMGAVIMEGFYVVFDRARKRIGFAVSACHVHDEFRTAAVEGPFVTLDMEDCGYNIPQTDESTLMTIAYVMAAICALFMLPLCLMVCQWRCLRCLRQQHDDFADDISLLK
How it was run: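 SF9-expressed enzyme, cell-free; fluorescent substrate readout after 1 h. Screened at 25 uM single concentration, duplicate; hits retested in concentration series. Activity relative to DMSO baseline, loss-of-signal.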

[13] = tested on: rat CYP2B1, gene 24300; test: NVS_ADME_rCYP2B1: NovaScreen (NVS) CYP450-related Enzyme Activity (ADME) Assay for rat CYP2B1 (AID 2283117)
How it was run: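 Cell-free fluorescence enzyme assay, recombinant rat CYP2B1, 0.75 h after dosing. Single-concentration duplicates at 10 uM preceded concentration series (max 20 uM) for actives; acetonitrile as negative-control baseline.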

[14] = tested on: rat CYP2C6, gene 293989; test: NVS_ADME_rCYP2C6: NovaScreen (NVS) CYP450-related Enzyme Activity (ADME) Assay for rat CYP2C6 (AID 2283120)
How it was run: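 Compounds first tested in duplicate at 10 uM, hits (e.g. 30% inhibition) re-run in singleton dose series to a 20 uM top concentration. Enzyme activity of recombinant rat CYP2C6 measured via fluorescent substrate turnover after 1 h; acetonitrile baseline.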

[15] = target: rat CYP3A2, Cyp3a2 (gene 266682) (UniProt P05183); test: NVS_ADME_rCYP3A2: NovaScreen (NVS) CYP450-related Enzyme Activity (ADME) Assay for rat CYP3A2 (AID 2283128)
rat CYP3A2, Cyp3a2 (gene 266682), sequence (P05183 whole entry, looked up): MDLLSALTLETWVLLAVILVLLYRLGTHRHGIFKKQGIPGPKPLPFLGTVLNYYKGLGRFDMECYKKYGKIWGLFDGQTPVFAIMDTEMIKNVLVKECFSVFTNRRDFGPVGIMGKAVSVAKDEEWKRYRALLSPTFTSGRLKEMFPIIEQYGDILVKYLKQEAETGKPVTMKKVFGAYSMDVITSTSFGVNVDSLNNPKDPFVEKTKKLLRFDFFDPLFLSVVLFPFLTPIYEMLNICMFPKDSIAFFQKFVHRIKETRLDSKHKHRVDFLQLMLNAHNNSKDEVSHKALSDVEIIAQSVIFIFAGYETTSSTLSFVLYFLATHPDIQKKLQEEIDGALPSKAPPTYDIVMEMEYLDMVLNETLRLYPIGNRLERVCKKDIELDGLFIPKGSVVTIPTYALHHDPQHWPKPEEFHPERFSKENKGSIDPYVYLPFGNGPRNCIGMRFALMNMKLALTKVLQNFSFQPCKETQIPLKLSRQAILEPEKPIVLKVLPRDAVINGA
How it was run: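 Fluorescence readout of extracted rat CYP3A2 activity 0.5 h post-dose, acetonitrile as negative control. Single-point testing in duplicate at 10 uM, followed by concentration series to a 20 uM maximum for actives.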

[16] = target: human AKT serine/threonine Kinase 2 (AKT2), AKT2 (gene 208) (UniProt P31751); test: NVS_ENZ_hAKT2: NovaScreen (NVS) Enzymatic Assay for human AKT serine/threonine Kinase 2 (AKT2) (AID 2283141)
How it was run: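 Cell-free fluorescence/electrophoretic mobility shift readout of recombinant human AKT2 activity, 1 h after chemical dosing. Duplicate primary screen at 25 uM, then singleton concentration-response up to 50 uM; loss of signal versus DMSO baseline.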

Measured: AC50

O=C1c2ccccc2C(=O)N1SC(Cl)(Cl)Cl
inactive: [1] | [2]

O=S(=O)(O)C(F)(F)C(F)(F)C(F)(F)C(F)(F)C(F)(F)C(F)(F)C(F)(F)C(F)(F)F
active: [4] 0.0854 µM | [6] 15.7 µM and 5.63 µM | [9] 24.7 µM | [10] 26.7 µM [middle of 4 runs] | [11] 46.7 µM | [12] 2.29 µM and 2.36 µM and 8.91 µM
inactive: [3] | [5] | [7] | [8]

O=C(NC(=O)c1c(F)cccc1F)Nc1ccc(OC(F)(F)C(F)OC(F)(F)F)c(Cl)c1 (stereo unspecified)
inactive: [1]

COc1nn(CSP(=S)(OC)OC)c(=O)s1
active: [3] 4.97 µM | [13] 2.65 µM | [4] 0.564 µM | [14] 0.258 µM | [5] 4.25 µM | [15] 0.774 µM

O=C(O)C(F)(F)C(F)(F)C(F)(F)C(F)(F)C(F)(F)C(F)(F)C(F)(F)F
active: [3] 2.68 µM | [12] 3.58 µM and 1.2 µM
inactive: [5] | [7] | [9] | [10] | [16]
